Data published in PubChem BioAssay (EPA / NIEHS).
Records with an inconclusive call do not appear. Activity calls are given as the source filed them. How the source made its calls: active means hit-call score of the fitted dose curve at least 0.9, where 1 is the maximum; inconclusive means response in the unintended direction; inactive means score below 0.9.

The molecules below were run against Estrogen receptor (Homo sapiens) (UniProt P03372) (assay: CCTE_Deisenroth_AIME_384WELL_LUC_Active: CCTE's 384-well Estrogen Receptor Transactivation Assay with AIME metabolic competence (ERTA luciferase; metabolism positive), Deisenroth Lab (AID 2284030)).
Protocol: CCTE_Deisenroth_AIME_384WELL (AIME metabolism assay) is a cell-based, single-readout assay that uses VM7Luc4E2, a human mammary gland/breast cell line, with measurements taken at 24 hour after chemical dosing in a 384-well plate.CCTE_Deisenroth_AIME_384WELL_LUC_Active is one of four assay components measured or calculated from the CCTE_Deisenroth_AIME_384WELL assay. It is designed to make measurements of luciferase induction, a form of inducible reporter, as detected with bioluminescence signals by luciferase-coupled ATP quantitation technology.CCTE_Deisenroth_AIME_384WELL_LUC_Active is a component of the CCTE_Deisenroth_AIME_384WELL assay that measures the effect of retroftting the VM7Luc ERTA assay with the Alginate Immobolization of Metabolic Enzymes (AIME) metabolism method. AIME is optimized to impart phase I hepatic metabolism using phenobarbital/beta-naphthoflavone induced hepatic S9 from male Sprague Dawley rats. Parent chemicals are incubated for 2 hours in the AIME assay prior to transfer to the VM7Luc ERTA assay plate. […] This endpoint evaluates reporter induction in metabolism positive mode. Using a type of inducible reporter in VM7Luc cells, gain-of-signal activity can be used to understand changes in the reporter gene as they relate to xenobiotic metabolism and the gene ESR1. This assay endpoint, CCTE_Deisenroth_AIME_384WELL_LUC_Active, was analyzed in the positive analysis fitting direction relative to 17beta-estradiol as the positive control in the ERTA assay. To generalize the intended target to other relatable targets, this assay endpoint is annotated to the nuclear receptor intended target family, where the subfamily is steroidal.
The AIME procedure consists of a preparative "pre-stamping" step using a barium chloride/poly-L-lysine (PLL) solution followed by "stamping" the lid in alginate-hepatic S9 (metabolism positive) or alginate-water (metabolism negative) to form microspheres. Once stamping is completed, the AIME lids are placed in duplicate microplates (metabolism positive or negative) containing chemical solutions and incubated for two hours to facilitate metabolic reactions. The conditioned medium, containing parent chemical or metabolites, is then transferred to the cell-based VM7Luc Estrogen Receptor Transactivation Assay (ERTA) for 24 hours. A typical experimental design tests a 10-point concentration series (0.002 - 200 uM) for 8 compounds (96-well format)1 or 32 compounds (384-well format)2 in single technical replicate. AIME assay controls include trans-stilbene (bioactivated control) and ethylparaben (bioinactivated control). ERTA assay plate controls include 17-beta estradiol (positive control) and DMSO (solvent control). Experiments typically comprise a minimum of four experimental replicates (n=4).

Chain of Estrogen receptor (Homo sapiens) (P03372 whole entry, looked up): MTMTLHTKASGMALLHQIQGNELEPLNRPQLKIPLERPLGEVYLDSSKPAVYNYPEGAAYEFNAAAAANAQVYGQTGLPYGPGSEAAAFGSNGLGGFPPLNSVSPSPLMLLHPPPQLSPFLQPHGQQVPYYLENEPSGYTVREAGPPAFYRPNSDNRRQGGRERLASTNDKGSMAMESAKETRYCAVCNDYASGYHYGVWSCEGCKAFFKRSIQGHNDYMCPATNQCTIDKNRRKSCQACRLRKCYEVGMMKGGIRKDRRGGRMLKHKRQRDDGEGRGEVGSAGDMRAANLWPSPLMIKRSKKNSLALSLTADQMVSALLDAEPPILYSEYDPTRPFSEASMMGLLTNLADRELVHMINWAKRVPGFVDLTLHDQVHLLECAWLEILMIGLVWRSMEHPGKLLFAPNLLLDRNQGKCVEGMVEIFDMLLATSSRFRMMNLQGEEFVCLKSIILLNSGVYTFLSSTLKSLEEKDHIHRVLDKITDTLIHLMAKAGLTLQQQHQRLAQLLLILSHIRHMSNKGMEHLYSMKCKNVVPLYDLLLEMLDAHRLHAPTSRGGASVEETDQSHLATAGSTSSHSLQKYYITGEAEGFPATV

SMILES	AC50	outcome
O=C(Nc1ccccc1)c1ccccc1I	38.4 µM (active)	
CCCCCOC(=O)c1ccccc1C(=O)OCCCCC		inactive
OCCOCCO		inactive
O=C(Oc1ccc(Br)cc1)N1CCN2CCC1CC2		inactive
Cc1ccc([N+](=O)[O-])cc1		inactive
[O-][Cl+]O		inactive
C[N+](C)(C)CC1CO1 (stereo not given)		inactive
OCCCBr		inactive
CNC(=O)Oc1cccc2c1OC(C)(C)C2	100 µM (active)	
CCOc1cccc(C2(N3CCN(c4ccccc4)CC3)CCC(C)CC2)c1 (stereo not given)		inactive
